In PubChem BioAssay (EPA / NIEHS):
Records with an inconclusive call do not appear. Activity calls are given as the source filed them. How the source made its calls, unless noted: active means hit-call score of the fitted dose curve at least 0.9, where 1 is the maximum; inactive means score below 0.9.

Columns and labels:
[1] = read-out: Monocyte Chemoattractant Protein-1 (MCP1), CCL2 (gene 6347); test: BSK_SAg_MCP1: BioMAP Diversity Plus: SAg Assay for Monocyte Chemoattractant Protein-1 (MCP1) Biomarker Activity (AID 2283090); details: primary human HUVEC with PBMC; actives raise or lower the signal
Outline: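 MCP-1 levels in the endothelial–PBMC SAg co-culture were quantified by ELISA at 24 h post-dosing; both increases and decreases versus DMSO scored. Cytotoxicity monitored by SRB total protein in parallel cultures.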

[2] = read-out: E-selectin (Homo sapiens) (UniProt P16581); test: BSK_SAg_Eselectin: BioMAP Diversity Plus: SAg Assay for Eselectin Biomarker Activity (AID 2283091); details: primary human HUVEC with PBMC; actives raise or lower the signal
Outline: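 Endpoint values derive from bidirectional fitting relative to DMSO, using ELISA-measured E-selectin in a human vascular co-culture (umbilical vein endothelium plus PBMC) sampled 24 h after dosing.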

[3] = read-out: Monokine induced gamma interferon (MIG), CXCL9 (gene 4283); test: BSK_SAg_MIG: BioMAP Diversity Plus: SAg Assay for Monokine induced gamma interferon (MIG) Biomarker Activity (AID 2283092); details: primary human HUVEC with PBMC; actives raise or lower the signal
Outline: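 ELISA readout of MIG/CXCL9; primary human umbilical vein endothelial cells co-cultured with peripheral blood mononuclear cells; 24 h post-dose; gain/loss fit vs DMSO baseline.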

[4] = BSK_SAg_PBMCCytotoxicity: PBMC Cytotoxicity Assessment in the BioMAP Diversity Plus: SAg Assay (AID 2283093); details: primary human HUVEC with PBMC;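 further: PBMC viability measured as Alamar Blue reduction fluorescence at 546/580 nm; fitted both ways against DMSO so a hit may be loss or gain of signal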;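 on AC50: PBMC superantigen activated with SEB plus TSST-1 one hour after compound addition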
Outline: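 HUVEC/PBMC co-culture; PBMC exposed to chemical 1 h before SEB and TSST-1 activation (20 ng/mL each), incubated 90 h, then Alamar Blue 6 h, fluorescence 546/580 nm. Bidirectional fit versus DMSO baseline.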

[5] = BSK_SAg_Proliferation: Cell Proliferation Assessment in the BioMAP Diversity Plus: SAg Assay (AID 2283095); details: primary human HUVEC with PBMC;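 further: relative cell number as total protein by SRB absorbance in sub-confluent culture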
Outline: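 Cells (endothelium plus PBMC, human primary) were dosed with chemical, cultured 96 h, fixed in 10% TCA and stained with 0.1% SRB. Absorbance at 560 nm gave relative protein, fitted bidirectionally relative to DMSO.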

[6] = BSK_SAg_SRB: Viability Assessment in the BioMAP Diversity Plus: SAg Assay (AID 2283096); details: primary human HUVEC with PBMC;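 further: cells read one day after compound addition; hits may be either gain or loss of signal compared with DMSO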
Outline: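 Human umbilical vein endothelial cells co-cultured with PBMC, read 24 h after compound dosing. Total protein measured by sulforhodamine B staining (0.1% SRB after 10% TCA fixation, absorbance 560 nm); bidirectional fit versus DMSO baseline.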

[7] = target: human CYP2A6, CYP2A6 (gene 1548) (UniProt P11509); test: NVS_ADME_hCYP2A6: NovaScreen (NVS) CYP450-related Enzyme Activity (ADME) Assay for human CYP2A6 (AID 2283099; active means hit-call score of the fitted dose curve at least 0.9, where 1 is the maximum)
Outline: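 Loss of fluorescence signal relative to acetonitrile vehicle reported CYP2A6 inhibition in a cell-free system using insect-cell-derived enzyme. Readings were taken at 0.5 h; top concentration in follow-up dose series was 20 uM.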

[8] = target: human CYP1A1, CYP1A1 (gene 1543) (UniProt P04798); test: NVS_ADME_hCYP1A1: NovaScreen (NVS) CYP450-related Enzyme Activity (ADME) Assay for human CYP1A1 (AID 2283100; active means hit-call score of the fitted dose curve at least 0.9, where 1 is the maximum)
Outline: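 Inhibition of recombinant CYP1A1 turnover was assessed fluorometrically in a biochemical format 1 h after compound exposure. Testing began at 10 uM in duplicate and progressed to concentration series reaching 20 uM, with on-plate positive and negative controls.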

[9] = target: human CYP19A1, CYP19A1 (gene 1588) (UniProt P11511); test: NVS_ADME_hCYP19A1: NovaScreen (NVS) CYP450-related Enzyme Activity (ADME) Assay for human CYP19A1 (AID 2283098; active means hit-call score of the fitted dose curve at least 0.9, where 1 is the maximum)
Outline: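 Recombinant enzyme in a cell-free format, read 0.5 h after dosing by fluorescence from a fluorogenic substrate. Loss of signal was fitted against acetonitrile as baseline. Primary screen in duplicate at 10 uM, actives then tested in concentration series.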

Measured: AC50

human CYP1A1, CYP1A1 (gene 1543), sequence (P04798 whole entry, looked up): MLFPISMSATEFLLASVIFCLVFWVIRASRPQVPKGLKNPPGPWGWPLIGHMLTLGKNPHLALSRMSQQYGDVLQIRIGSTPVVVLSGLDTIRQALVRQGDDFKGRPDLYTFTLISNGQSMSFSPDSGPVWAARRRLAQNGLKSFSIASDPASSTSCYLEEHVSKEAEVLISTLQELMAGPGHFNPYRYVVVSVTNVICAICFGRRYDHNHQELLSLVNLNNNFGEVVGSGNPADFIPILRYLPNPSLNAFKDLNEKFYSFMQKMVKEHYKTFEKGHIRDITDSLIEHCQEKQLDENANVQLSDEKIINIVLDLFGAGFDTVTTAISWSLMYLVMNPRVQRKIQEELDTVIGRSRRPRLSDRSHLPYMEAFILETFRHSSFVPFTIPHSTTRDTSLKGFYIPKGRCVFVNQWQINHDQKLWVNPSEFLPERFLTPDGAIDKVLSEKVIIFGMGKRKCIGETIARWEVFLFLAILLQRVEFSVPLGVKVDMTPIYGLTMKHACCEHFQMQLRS
human CYP2A6, CYP2A6 (gene 1548), sequence (P11509 whole entry, looked up): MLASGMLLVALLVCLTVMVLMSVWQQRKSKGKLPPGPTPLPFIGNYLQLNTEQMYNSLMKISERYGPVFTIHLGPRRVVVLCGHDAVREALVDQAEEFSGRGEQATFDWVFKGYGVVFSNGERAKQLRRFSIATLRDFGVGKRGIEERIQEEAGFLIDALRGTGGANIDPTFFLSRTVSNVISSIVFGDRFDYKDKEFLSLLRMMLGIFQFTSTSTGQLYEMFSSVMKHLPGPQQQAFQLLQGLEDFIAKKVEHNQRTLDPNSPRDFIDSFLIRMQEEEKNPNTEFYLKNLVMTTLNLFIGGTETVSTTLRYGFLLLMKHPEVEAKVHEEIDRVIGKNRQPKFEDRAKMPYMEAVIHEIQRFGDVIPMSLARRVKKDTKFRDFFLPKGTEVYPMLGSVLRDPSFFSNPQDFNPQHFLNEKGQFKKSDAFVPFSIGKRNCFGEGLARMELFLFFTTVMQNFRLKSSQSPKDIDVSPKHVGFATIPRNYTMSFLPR
E-selectin (Homo sapiens), sequence (P16581 whole entry, looked up): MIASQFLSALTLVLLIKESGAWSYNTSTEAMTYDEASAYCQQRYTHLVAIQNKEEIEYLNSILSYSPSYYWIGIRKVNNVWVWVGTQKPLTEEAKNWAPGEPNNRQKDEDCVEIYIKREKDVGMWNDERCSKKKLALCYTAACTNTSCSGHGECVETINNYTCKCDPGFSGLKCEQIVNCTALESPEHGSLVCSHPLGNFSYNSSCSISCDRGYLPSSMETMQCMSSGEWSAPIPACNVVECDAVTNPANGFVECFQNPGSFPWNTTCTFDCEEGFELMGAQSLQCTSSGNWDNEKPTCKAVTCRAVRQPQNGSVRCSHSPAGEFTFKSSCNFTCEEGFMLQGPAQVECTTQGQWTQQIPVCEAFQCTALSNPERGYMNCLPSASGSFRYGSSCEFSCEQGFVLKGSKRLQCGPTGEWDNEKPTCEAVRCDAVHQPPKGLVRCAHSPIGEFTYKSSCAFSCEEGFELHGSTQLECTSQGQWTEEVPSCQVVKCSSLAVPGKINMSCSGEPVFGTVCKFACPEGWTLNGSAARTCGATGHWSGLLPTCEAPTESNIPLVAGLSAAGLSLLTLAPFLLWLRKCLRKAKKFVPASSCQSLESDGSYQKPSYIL
human CYP19A1, CYP19A1 (gene 1588), sequence (P11511 whole entry, looked up): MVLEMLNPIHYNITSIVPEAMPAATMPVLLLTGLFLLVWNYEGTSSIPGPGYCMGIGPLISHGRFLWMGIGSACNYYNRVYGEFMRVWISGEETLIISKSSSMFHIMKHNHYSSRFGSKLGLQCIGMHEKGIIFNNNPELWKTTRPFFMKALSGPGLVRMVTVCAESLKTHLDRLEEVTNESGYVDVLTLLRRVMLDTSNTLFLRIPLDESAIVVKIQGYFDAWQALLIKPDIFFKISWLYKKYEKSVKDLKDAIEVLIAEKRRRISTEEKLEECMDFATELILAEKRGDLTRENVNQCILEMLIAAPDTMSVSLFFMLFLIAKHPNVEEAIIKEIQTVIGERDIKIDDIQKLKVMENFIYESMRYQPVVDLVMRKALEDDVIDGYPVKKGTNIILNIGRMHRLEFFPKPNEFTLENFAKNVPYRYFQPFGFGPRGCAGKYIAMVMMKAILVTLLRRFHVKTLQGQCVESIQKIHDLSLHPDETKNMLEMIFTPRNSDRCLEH

CC[C@H](C)[C@@H](C(=O)O)n1sc2ccccc2c1=O
not listed: [7] | [8] | [9]
inactive: all other assays above

CCCCCCCCCCCCc1ccccc1S(=O)(=O)O
not listed: [7] | [8] | [9]
inactive: all other assays above

CC(=O)NC1(c2cccc(F)c2)CCN(CC[C@@]2(c3ccc(Cl)c(Cl)c3)CN(c3ccccc3)C(=O)CO2)CC1
active: [1] 27.5 µM | [4] 24.7 µM | [6] 24.6 µM
not listed: [9]
inactive: all other assays above

CCCOC(=O)c1ccc(O)cc1
not listed: [8] | [9]
inactive: all other assays above

Oc1cc2ccccc2c2ccccc12
inactive: [7]
active: [1] 7.84 µM | [2] 8.61 µM | [3] 10.8 µM | [4] 3.93 µM | [5] 3.62 µM | [6] 9.94 µM | [8] 5.31 µM

CCCCOCCO
not listed: [7] | [8] | [9]
inactive: all other assays above

CC1=C(/C=C/C(C)=C/C=C/C(C)=C/C(=O)O)C(C)(C)CCC1
active: [2] 6.38 µM | [3] 36.5 µM | [5] 27.5 µM | [8] 1.43 µM
inactive: [1] | [4] | [6] | [7]

CCCCCCC(=O)O
not listed: [7] | [8] | [9]
inactive: all other assays above

OC1CCCCC1
not listed: [7] | [8] | [9]
inactive: all other assays above

O=C(O)Cc1cc(I)c(Oc2cc(I)c(O)c(I)c2)c(I)c1
active: [1] 18.9 µM | [2] 16.2 µM | [3] 23.6 µM | [5] 19.6 µM
inactive: [4] | [6]

OC1CCC(C2CCCCC2)CC1 (centres undefined)
not listed: [7] | [8] | [9]
inactive: all other assays above

CCC(=C(c1ccc(O)cc1)c1ccc(OCCN(C)C)cc1)c1ccccc1
active: [1] 11.1 µM | [2] 18.7 µM | [3] 13.2 µM | [4] 7.32 µM | [5] 5.91 µM | [6] 8.31 µM

CCCCCCCC(=O)O
not listed: [7] | [8] | [9]
inactive: all other assays above

CCCCCCCCCCCCCCCS(=O)(=O)Oc1ccccc1
inactive: [1] | [2] | [3] | [6]
active: [4] 5.98 µM | [5] 6.39 µM

O=C(O)c1ccccc1C(c1ccc(O)cc1)c1ccc(O)cc1
not listed: [7] | [8]
inactive: all other assays above

CCc1nn(C2CCCCC2)c2cc(C3(C#N)CCC(C(=O)O)CC3)ccc12 (centres undefined)
inactive: [4]
active: [1] 4.61 µM | [2] 1.78 µM | [3] 28 µM | [5] 12.5 µM | [6] 11.5 µM
